Compound activity: PubChem, several laboratories
An excerpt weighted towards active compounds, which were near 5.2% of everything screened.
CendR NRP1 mod – modulators of CendR peptide binding to NRP-1, primary screen, biochemical, fluorescence polarization, uHTS. Neuropilin-1 (Homo sapiens), O14786. FAM-RPARPAR peptide binding to NRP-1. 360,000 tested, 0.85% active. inhibition, % at 25 µM;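 active = inhibition or corrected inhibition above about 18%, plus a signal ratio from 0.5 to 1.5, limit read from the data, passing the limit was not always enough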
PfM18AAP inh – PfM18AAP inhibitors, malaria aminopeptidase, primary screen, biochemical, QFRET, recombinant enzyme; inhibition, % at 7.35 µM; H-Glu-NHMec fluorogenic cleavage; 290,000 tested, 1.2% active;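 active = inhibition above the campaign mean inhibition over all tested compounds plus 3 SD, cut at about 28% in these data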
ALR H2O2 inh – inhibitors of human ALR sulfhydryl oxidase, primary screen, biochemical, H2O2 detection, HRP-luminol luminescence, single point; FAD-linked sulfhydryl oxidase ALR (Homo sapiens), P55789; purified ALR, DTT oxidation; inhibition, % (concentration not given with the values); 290,000 tested, 3.8% active; AID 485317, 2010;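 active = mean replicate inhibition above about 79%, with every replicate also reaching it, limit read from the data; inconclusive = only one of the two criteria met; inactive = mean below limit and not every replicate reaching it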
A3A deaminase – APOBEC3A ssDNA deaminase inhibitors, primary screen, selectivity assay for APOBEC3G inhibitor project, biochemical, FAM/TAMRA oligo cleavage fluorescence; DNA dC->dU-editing enzyme APOBEC-3A (Homo sapiens), P31941; recombinant A3A, FAM/TAMRA ssDNA deamination fluorescence; inhibition, % at 20 µM; 330,000 tested, 0.41% active; AID 493011, 2011;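 active = at least 40% inhibition at 20 µM here, with at most 30% in a related deaminase screen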
Target sequence (P31941 whole entry, looked up): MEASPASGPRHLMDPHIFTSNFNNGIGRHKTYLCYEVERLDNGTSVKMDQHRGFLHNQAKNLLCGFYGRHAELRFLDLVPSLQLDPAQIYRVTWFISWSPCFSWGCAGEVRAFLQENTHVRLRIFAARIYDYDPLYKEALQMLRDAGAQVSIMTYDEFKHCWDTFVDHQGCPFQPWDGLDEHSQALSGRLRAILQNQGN
CR mimetic SO – reduction of superoxide in aged yeast, primary screen, HTS; 330,000 tested, 0.18% active; AID 2690, 2010; superoxide response (% of plate mean), % at 10 µM; S. cerevisiae aged cells, superoxide DHE fluorescence; active compounds read low;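 active = superoxide response under a set limit, about three screen SD below normal, cut at about 65% in these data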;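 note: yeast aged for seven days with compound at 30 °C before DHE staining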
APOBEC3G inh – APOBEC3G DNA deaminase inhibitors, primary screen, biochemical, fluorescence, single-stranded DNA substrate, uHTS; DNA dC->dU-editing enzyme APOBEC-3G (Homo sapiens), Q9HC16; recombinant A3G, ssDNA deamination FAM/TAMRA fluorescence; inhibition, % at 20 µM; 330,000 tested, 0.28% active; AID 493012, 2011;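 active = inhibition of at least 40% at 20 µM, with no more than 30% in the related APOBEC3A deaminase screen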
Target sequence (Q9HC16 whole entry, looked up): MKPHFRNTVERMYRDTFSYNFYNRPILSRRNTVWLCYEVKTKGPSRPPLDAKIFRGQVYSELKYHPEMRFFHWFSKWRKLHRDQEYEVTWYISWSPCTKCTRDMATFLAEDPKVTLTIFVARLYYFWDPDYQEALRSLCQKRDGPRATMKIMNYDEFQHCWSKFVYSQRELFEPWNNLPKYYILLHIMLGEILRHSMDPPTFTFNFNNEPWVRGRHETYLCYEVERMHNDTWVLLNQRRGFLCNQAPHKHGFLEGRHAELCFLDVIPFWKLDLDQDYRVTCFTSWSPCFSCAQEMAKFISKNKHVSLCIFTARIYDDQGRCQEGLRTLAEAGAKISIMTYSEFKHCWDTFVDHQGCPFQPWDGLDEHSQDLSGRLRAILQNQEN
Large screens that a line does not name were inactive.

COc1ccc(/C=N/NS(=O)(=O)c2ccc(C)cc2)cc1	none
CCSCc1nnc(SCC(=O)Nc2cccc(SC)c2)n1C	ALR H2O2 inh 98
COC(=O)NNC(=S)NCc1ccccc1	none
COc1ccc(CNc2nc3ccccc3n2CCN2CCCCC2)cc1	ALR H2O2 inh 97
COc1cccc2c1OCC/C2=N\NC(=O)COc1ccccc1C	CendR NRP1 mod 31.8
CCN1C(=O)/C(=C\N(C)C)S/C1=N\S(=O)(=O)c1ccccc1	none
CCCCn1nc2cc(C(=O)NCc3ccc(OC(F)(F)F)cc3)ccc2c1OC	CendR NRP1 mod 27.2
COc1ccc(/C=C/C(=O)c2ccc(C(=O)/C=C/c3ccc(OC)c(OC)c3)cc2)cc1OC	none (no result: ALR H2O2 inh, CR mimetic SO)
Cc1ccc(C(=O)CCC(=O)OCC(=O)Nc2ccc3[nH]c(=O)[nH]c3c2)cc1	none (no result: PfM18AAP inh)
O=C1OC(/C(=C\Nc2cc(Cl)ccc2O)[N+](=O)[O-])c2ccccc21 (stereo not given)	PfM18AAP inh 41
OCCNc1nc2ccccc2n1CCN1CCCCC1	none
COc1ccc2cc(S(=O)(=O)n3cnc(C)c3)ccc2c1	ALR H2O2 inh 98
CC(=O)Nc1c(O)nc(SCC(=O)Nc2nnc(CC(C)C)s2)[nH]c1=O	ALR H2O2 inh 85
CC(=O)Nc1ccc(SCC(=O)NC(=O)c2ccccc2Br)cc1	ALR H2O2 inh 98 (no result: PfM18AAP inh)
C=CCn1c(SCc2ccccc2F)nc2cc(C(=O)O)ccc2c1=O	ALR H2O2 inh 98
CC(C)(C)c1nnc(NC(=O)c2cc(-c3ccccc3)nc3ccccc23)s1	none
COc1ccc(S(=O)(=O)Nc2ccc(S(=O)(=O)N3CCCCC3)cc2)cc1	ALR H2O2 inh 97
CCc1cc(SC#N)cc(CC)c1NC(=O)CCl	ALR H2O2 inh 99.0
O=C(NNc1c2ccccc2nc2ccccc12)C(O)c1ccccc1 (stereo not given)	ALR H2O2 inh 99
COc1ccc(NC2CCCN(C(=O)c3ccc4[nH]c(C)c(C)c4c3)C2)cc1OC (stereo not given)	ALR H2O2 inh 99
COCCn1cnnc1SCC(=O)c1ccc(S(=O)(=O)N2CCCC2)cc1	ALR H2O2 inh 87
O=C(NCc1ccco1)c1cc2ccc(O)cc2oc1=O	PfM18AAP inh 28.4
CCN(CC)S(=O)(=O)c1ccc(N/N=C/c2cccnc2)nc1	none
O=Cc1c(C(=O)O)n(CC(=O)O)c2ccccc12	none
CCCNC(=O)CSC1=N/C(=C/c2ccc(F)cc2)C(=O)N1CC	ALR H2O2 inh 97.1
Cc1ccc(N/N=C(\C#N)C(=N)N2CCCCC2)cc1	ALR H2O2 inh 99
Cc1ccc2cc(CN(Cc3ccc4c(c3)OCO4)Cc3nnnn3Cc3ccco3)c(=O)[nH]c2c1C	none
Cc1csc(NC(=O)CSc2nnc(-c3ccoc3C)n2C(C)c2ccccc2)n1 (stereo not given)	none
O=C(Nc1nc2ccccc2s1)c1ccccc1	none
Cc1ccc2nc(C(C)(C)C)c(Cc3cccc(Cl)c3)n2c1	none (no result: PfM18AAP inh, ALR H2O2 inh, A3A deaminase, CR mimetic SO, APOBEC3G inh)
CCN(CC)CCNC(=O)c1ccc(NC(=O)c2cccc(S(=O)(=O)N3CCc4ccccc43)c2)cc1	none (no result: PfM18AAP inh, ALR H2O2 inh, CR mimetic SO)
CCCNC(=O)CSCc1nc(-c2ccc(SC)cc2)oc1C	ALR H2O2 inh 99
CCOP(=O)(c1ccc(N(C)C)cc1)C(O)c1ccc(Cl)cc1 (stereo not given)	none
CC(=O)Nc1sc(NC(=O)c2ccccc2)nc1-c1cccs1	ALR H2O2 inh 98
O=C1NCCN1C(=O)c1cccc(Cl)c1	none
Oc1ccc(/C=N/Nc2ccccc2)cc1	none
Nc1ccc(NC(=O)c2cccc(C(=O)Nc3ccc(N)cc3Cl)c2)c(Cl)c1	ALR H2O2 inh 99
Cc1cc(C)n(CC(O)Cn2c3ccccc3c3ccccc32)n1 (stereo not given)	none (no result: ALR H2O2 inh)
O=C(O)COc1ccccc1/C=C1\SC(=S)N(/N=C/c2ccccc2O)C1=O	PfM18AAP inh 33
COc1ccc(/C=C/c2cccc[n+]2C)c(O)c1	none (no result: ALR H2O2 inh)
CC1(Cc2cccc(F)c2)C(=O)Nc2ccc(S(=O)(=O)NC3CCCCC3)cc21 (stereo not given)	none (no result: PfM18AAP inh, ALR H2O2 inh, A3A deaminase, CR mimetic SO, APOBEC3G inh)
O=C(Nc1nc2c(F)cc(F)cc2s1)C1CC1	none
COCc1[nH][nH]c(=O)c1C=Nc1ccc(Oc2ccccc2)cc1	ALR H2O2 inh 99
O=[N+]([O-])c1ccc(Nc2nc(NC3CCCCC3)nc(N3CCCC3)n2)cc1	CendR NRP1 mod 39
COc1cc(SC#N)ccc1N=Cc1c(C)[nH]n(-c2ccc(Cl)cc2)c1=O	none
COc1cccc(-n2cc3c(=O)n(C)c(=O)n(C)c3c2)c1	none
C/C(=N\Nc1ncnc2sc(C)c(C)c12)c1ccccn1	CR mimetic SO 35.8 (no result: ALR H2O2 inh)
CCOC(=O)C1=C(O)CCn2c1nc1ccccc12	none
COc1ccc(Cl)cc1NC(=S)NCCc1ccc(F)cc1	none
COc1ccc(NC(=O)CSc2nnc(C3CCCCC3)n2N)cc1	none
Cc1ccc(N(CC(=O)NC2CCCC2)C(=O)c2c(C)noc2C)cc1C	none (no result: ALR H2O2 inh)
CC(C)Cn1c(Cc2ccccc2)n[nH]c1=S	ALR H2O2 inh 92
COc1ccc(NS(=O)(=O)c2csc(C(=O)N3CCCC3)c2)c(OC)c1	CendR NRP1 mod 19
CN(C)C=Nc1nonc1-c1ncn[nH]1	PfM18AAP inh 30
CCCc1cc(=O)[nH]c(SCc2cccnc2)n1	ALR H2O2 inh 97.2
CCOc1ccccc1C(=O)NCC(=O)OCCOc1cccc(Cl)c1	none
Cc1csc(NC(=O)Cn2nc(C)c([N+](=O)[O-])c2C)n1	none
Cn1c(=O)n(C)c2cc(S(=O)(=O)NCC(=O)O)ccc21	none
Cc1ccc(C)c(NC(=O)CSc2nc3ccc(N4C(=O)c5ccccc5C4=O)cc3s2)c1	ALR H2O2 inh 86
CCCn1nc2cc(C(=O)NCc3ccc(C)cc3)ccc2c1OC	none (no result: CR mimetic SO)
O=C(CCCn1c(=S)[nH]c2ccccc2c1=O)NC1CCCCC1	ALR H2O2 inh 79.3
